Most compounds without a hit are left out; they make up all but 2.8% or so of the library.
DRD3 agonist = agonists of human D3 dopamine receptor | P35462 | D3R DiscoveRx beta-arrestin cells, luminescence, 90 min | max activation, % | 410,000 tested, 0.58% active | AID 652048; in the data active = max activation above about 30%
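Agonist-mode cell screen: cells plated at 1500/well and incubated overnight at 37 °C, then exposed to library compounds for 90 min at 37 °C. Detection reagent was added for 30–60 min at room temperature, and luminescence was read.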
PI4K2A block = blocks human PI4K2A kinase activity; Q9BTU6; 420,000 tested, 0.13% active; activity change, negative = inhibition, % at 76.9 µM; AID 1346378; purified PI4K2A, ADP-Glo luminescence, 1 h; stronger effect = lower value; in the data active = activity change below about -50%
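In this quantitative HTS, ADP production by PI4K2A was quantified luminescently after 1 h at ambient temperature; 100 microM adenosine served as plate-quality control.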
LDHA block = inhibitors of human lactate dehydrogenase A | purified LDHA, NADH/diaphorase-resazurin fluorescence; stronger effect = lower value | activity change, % (values are at about 110 or 230 µM) | 480,000 tested, 0.15% active | AID 1347041; in the data active = activity change below about -30%
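Human LDH5 at 2 nM final in Tris HCl pH 7.4 with 0.06 mM NADH and 0.2 mM pyruvate, reacted 5 minutes at room temperature. Remaining NADH coupled via diaphorase/resazurin; resorufin fluorescence read at 0 and 20 minutes, normalized to enzyme-free and DMSO wells.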
D3 antag = blocks the human D3 dopamine receptor; P35462; D3R cells, DiscoveRx beta-arrestin luminescence, antagonist mode; stronger effect = lower value; max response, negative = inhibition, %; 360,000 tested, 2.5% active; AID 652054; in the data active = max response below about -50%
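Cells expressing the human receptor were seeded at 1500 cells/well, incubated overnight at 37 degrees C in 5% CO2, then exposed to library compounds with dopamine controls for 90 minutes at 37 degrees C before luminescent detection.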
pAkt inh = inhibitors of Akt phosphorylation; Neuro2A IGF-stimulated pAkt S473 HTRF, 20 min; stronger effect = lower value; activity change, % for hits at 50 µM; 360,000 tested, 0.32% active; in the data active = activity change below about -80%
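Neuro2A cells (4,500/well, DMEM with 0.5% FBS) were treated with compound at a single 50 µM final concentration, stimulated with 6 nM IGF for 20 min at 37 °C, and lysed. Phospho-Akt Ser473 was read by HTRF as 665/615 ratio ×10^4.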
RGS4 inh = inhibitors of human regulator of G protein signaling 4 | Transcreener GDP fluorescence polarization, RGS4-accelerated GTP hydrolysis | Potency, µM (series often up to 114 µM), usual class: inhibitors | 390,000 tested, 0.039% active; active = well fitted inhibition curve with a large enough effect; note: nearly all actives have a fitted effect of over 75% in size
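MLSMR compounds (23 nl, pin-transferred) preincubated 10 min at room temperature with a 500nM (2x) first reagent, then RGS4 at 900nM (2x) plus Transcreener GDP mix added; fluorescence polarization (620/688 nm) read before and after 90 min at 30 °C.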
Hits are given with their value.

`CCCNC(=O)CCC(=O)NC(C)c1cccc(Cl)c1` (stereo not drawn) gave LDHA block inactive.
`COc1ccc2cnn(CC(=O)N3CCN(c4ccc(F)cc4)CC3)c(=O)c2c1OC` gave LDHA block inactive.
Screening O=C(c1cn(-c2ccccc2)nc1-c1cccs1)N1CCN(c2ccccc2)CC1 returned DRD3 agonist 31, PI4K2A block inactive, LDHA block inactive, D3 antag inactive, pAkt inh inactive and RGS4 inh inactive.
Cc1ccccc1-c1cc(C(=O)Nc2nc3c(s2)CCCC3)c2ccccc2n1 was read as DRD3 agonist inactive, PI4K2A block inactive, LDHA block inactive, D3 antag -90.7, pAkt inh inactive and RGS4 inh inactive.
For CC(CCc1ccccc1)NCC(O)COc1ccccc1 (stereo not drawn) the results were DRD3 agonist inactive, PI4K2A block inactive, LDHA block inactive, D3 antag -64.5, pAkt inh inactive and RGS4 inh inactive.
`Cc1c(C#N)c(O)n(CCO)c(=O)c1N=Nc1ccc2c(c1)COC2=O` gave DRD3 agonist inactive, PI4K2A block inactive, LDHA block inactive, D3 antag -59, pAkt inh inactive and RGS4 inh inactive.
Screening COc1cccc(Nc2nc3cc(OC)ccc3nc2NS(=O)(=O)c2ccc(Cl)cc2)c1 returned LDHA block inactive.

Bioassay records: PubChem BioAssay, National Center for Advancing Translational Sciences (NCATS)
